HCMV inh – qHTS Assay for inhibitors of the human cytomegalovirus (HCMV); HFF cells, HCMV-luciferase reporter, 72 h; stronger effect = lower value; AID 1259415, 2018; activity change, negative = inhibition, % at 57.5 µM; hit rate 4.5% among 410,000; in the data active = activity change below about -60%; inconclusive = no clear call, values can overlap the other calls; inactive = above about -39%
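HFF cells seeded 16 h at 37C, treated with compounds, infected with luciferase-reporter HCMV at MOI 1 PFU/cell; luciferase read at 72 h post infection, normalized to buffer-only and Salinomycin controls.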
Vaccinia mCherry – qHTS for Stage-Specific Inhibitors of Vaccinia Orthopoxvirus: mCherry Reporter Primary qHTS. Vaccinia virus mCherry reporter infection, fluorescence. Potency, µM (highest dose often 36.5 µM), without a hit: at the highest dose activity change, negative = inhibition, actives largely listed as inhibitors. hit rate 0.63% among 310,000. AID 720579, 2013; calls by dose curve; tested in A549 cells; note: potency is the fitted concentration of half-maximal effect; nearly all actives have a fitted effect of over 35% in size
LmPK inhibitor – qHTS Assay for Inhibitors of Leishmania Mexicana Pyruvate Kinase (LmPK); Q27686; purified LmPK, Kinase-Glo ATP luminescence, 1 h; Potency, µM (highest dose often 57.5 µM), inactives show at the top dose activity change, negative = inhibition, actives largely listed as inhibitors; hit rate 0.37% among 290,000; note: potency is the fitted concentration of half-maximal effect
Target sequence (Q27686 whole entry, looked up): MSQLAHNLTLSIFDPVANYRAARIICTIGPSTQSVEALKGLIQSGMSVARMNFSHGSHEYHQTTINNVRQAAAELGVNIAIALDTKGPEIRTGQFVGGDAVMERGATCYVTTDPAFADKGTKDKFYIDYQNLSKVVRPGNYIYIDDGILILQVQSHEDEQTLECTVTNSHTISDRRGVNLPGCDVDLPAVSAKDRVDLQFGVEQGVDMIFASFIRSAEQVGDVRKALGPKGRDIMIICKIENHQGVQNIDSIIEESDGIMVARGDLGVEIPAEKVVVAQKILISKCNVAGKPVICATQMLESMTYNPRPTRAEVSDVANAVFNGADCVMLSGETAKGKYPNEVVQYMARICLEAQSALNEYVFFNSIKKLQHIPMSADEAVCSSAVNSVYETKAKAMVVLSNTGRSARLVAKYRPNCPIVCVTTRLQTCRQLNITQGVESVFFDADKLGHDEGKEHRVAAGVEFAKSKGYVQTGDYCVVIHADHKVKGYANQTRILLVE
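ATP generated from ADP (0.1 mM) and PEP (0.5 mM) by 0.1 nM LmPK over 1 h at room temperature (pH 7.2 imidazole buffer) was detected by coupled luciferase luminescence. Values were normalized to uninhibited and no-enzyme wells.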
Tb PYK inh – qHTS of Trypanosoma Brucei Inhibitors | TbPYK enzyme, Kinase-Glo Plus ATP luminescence, 45 min | hit rate 0.12% among 410,000 | pyruvate kinase (Trypanosoma brucei), Q57TT1 | Potency, µM (titrated, usually from 76.8 µM), inactives show at the top dose activity, negative = inhibition, usual class: inhibitors; note: potency is the fitted concentration of half-maximal effect; nearly all actives have a fitted effect of over 50% in size
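T. brucei PYK with substrate was exposed to pin-transferred compounds across a concentration series, then started with 130 uM ADP (final). After 45 min at room temperature, Kinase-Glo Plus luminescence was read, normalized and curve-fitted.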
VACV Venus inh – qHTS for Stage-Specific Inhibitors of Vaccinia Orthopoxvirus: Venus Reporter Primary qHTS; Potency, µM (series often up to 36.5 µM), without a hit: at the top dose activity change, negative = inhibition, actives largely listed as inhibitors; Vaccinia virus Venus reporter expression, fluorescence; AID 720580, 2013; hit rate 0.46% among 330,000; calls by dose curve; tested in A549 cells; note: potency is the fitted concentration of half-maximal effect; nearly all actives have a fitted effect of over 30% in size
Active calls of the source: *; i = inactive; ? = inconclusive; nt = no result given; + = active, no number; [ ] = another dose, or the depositor's remark. Most compounds without a hit are left out; they make up all but 5% or so of the library. Unless noted, calls come from the whole dose curve; as a rule, active = well fitted curve in the direction sought with a large enough effect; inconclusive = small, poorly fitted or top-dose-only effect, or another doubt; inactive = no such curve, though single readings can be large; an effect the other way counts as inactive or inconclusive. % is set by controls: 0 for no effect and ±100 for the full control effect.

SMILES | HCMV inh | Vaccinia mCherry | LmPK inhibitor | Tb PYK inh | VACV Venus inh
CCCCCc1ccc(OCCC[n+]2ccccc2)c(CCCCC)c1 | -98.6* | 10µM* | -3.6% | 7.4% | 10µM*
Cc1ccc(S(=O)(=O)CCc2ccncc2)cc1 | -13.1 | nt | 0.1% | 3.8% | nt
CC(=O)NS(=O)(=O)c1ccc(NC(=O)c2cccc(S(=O)(=O)N3CCc4ccccc43)c2)cc1 | -23.2 | -16.4% | 2.1% | -5.1% | -9.1%
Cc1ccc2cc(S(=O)(=O)NCCCN3CCOCC3)ccc2c1 | ? | -3.2% | -1.7% | -1.3% | -15.9%
CC(C)c1ccc(/C=C2\SC(=S)N(CCC(=O)NCCCn3ccnc3)C2=O)cc1 | -97.0* | -25.1% | -8.7% | -10.5% | -23.1%
CC(C)C(NS(C)(=O)=O)c1nnc2n1CCN(Cc1ccnc3ccccc13)CC2 (stereo not given) | nt | -17.7% | nt | nt | -6.4%
Cc1ccccc1-n1ncc2c(SCC(=O)N3c4ccccc4CC3C)ncnc21 (stereo not given) | -67.4* | -22.8% | 2.1% | -4.9% | ?
Cc1ccc(C)c(NS(=O)(=O)c2ccc(-c3cnc(C4CC4)o3)cc2)c1 | -82.1* | nt | -4.6% | -4.7% | nt
O=C(c1csc(Nc2ccccc2Cl)n1)N1CCCC1 | -93.2* | -24.0% | -0.4% | -18.3% | -15.3%
COc1ccc(Br)cc1/C=C(\C(=O)O)c1ccc(S(=O)(=O)N2CCCCC2)s1 | -24.9 | -6.8% | nt | -2.8% | 2.2%
Cc1ccc(S(=O)(=O)Cn2nnnc2CN2CCCC3(CCCCC3)C2)cc1 | -68.3* | -21.6% | 3.1% | 0.0% | ?
COc1cc(/C=N/N=C2/NC(=O)C(c3ccccc3)S2)ccc1O (stereo not given) | -64.9* | -19.3% | 0.2% | -5.2% | -16.7%
COC(=O)C1=C(C)NC2=C(C(=O)CC(C)(C)C2)C1c1ccccn1 (stereo not given) | 57.2 | -10.2% | -10.3% | 5.2% | -12.2%
O=C(COC(=O)c1ccc(F)c(S(=O)(=O)N2CCOCC2)c1)NCc1ccc(F)cc1 | ? | i | nt | -16.2% | -7.2%
CC(=NNc1nc2ccccc2o1)c1ncccn1 | -76.8* | 0.708µM* | nt | -1.1% | ?
Cc1cc(C)cc(NC(=O)/C(C#N)=C/c2cn(CC(=O)NCc3ccco3)c3ccccc23)c1 | -85.0* | ? | 1.7% | -3.9% | 5.62µM*
CCn1cc(C(=O)NCCCOC)c(=O)c2cc(S(=O)(=O)N3CCc4ccccc4C3)ccc21 | -15.2 | -24.3% | nt | 1.2% | -8.7%
CCCCCCCCCC[n+]1ccc(/C=C/c2c[nH]c3ccccc23)cc1 | nt | ? | nt | nt | 156.6%
Cc1ccc([N+](=O)[O-])cc1S(=O)(=O)NCC1COc2ccccc2O1 (stereo not given) | -67.7* | nt | -1.4% | -5.0% | nt
O=C1NC(=S)SC1=Cc1ccccc1Cl | 22.6 | -9.8% | nt | 8.0% | -6.7%
CCOC(=O)c1cccc(NC(=O)c2ccc(NC(=O)c3ccco3)cc2)c1 | -64.4* | nt | -9.0% | -8.2% | nt
Cn1nnnc1Sc1ncnc2scc(-c3ccc[nH]3)c12 | -97.8* | nt | nt | -9.2% | nt
CCOC(=O)c1c(C)[nH]c(C)c1C(=O)COc1ccc(NC(=O)c2ccco2)cc1 | -64.4* | nt | 0.4% | -10.2% | nt
Cc1ccc(-c2nc(CS(=O)CC(=O)N3CCN(c4ccccc4)CC3)c(C)o2)cc1 (stereo not given) | ? | ? | 2.8% | -3.0% | ?
C=CCn1c(C)cc(C(=O)Cn2ncc(Cl)c(Cl)c2=O)c1C | -98.4* | ? | -2.6% | -18.3% | ?
SMILES | HCMV inh | Vaccinia mCherry | LmPK inhibitor | Tb PYK inh | VACV Venus inh
COc1ccc(OC)c(C2CC(=O)N3CN(c4cccc(Cl)c4C)CSC3=C2C#N)c1 (stereo not given) | -11.2 | 51.0% | -1.6% | 3.55µM* | 5.8%
COc1cccc(C(C(=O)NC2CCCC2)N(CCC(C)C)C(=O)CCC(=O)Nc2cc(C)on2)c1 (stereo not given) | -65.8* | i | -1.7% | -4.7% | -0.1%
Cc1ccc2[nH]c(CSc3nnc(NC(=O)c4ccccc4F)s3)cc(=O)c2c1 | -11.1 | i | nt | 1.9% | -14.3%
COC(=O)C(NC(=O)c1ccco1)(Nc1nc(C2CC2)cs1)C(F)(F)F (stereo not given) | -66.9* | -5.6% | -11.5% | -7.7% | -4.1%
CCOC(=O)N1CCC(NC(=O)CS(=O)Cc2nc(-c3ccc(OC)c(OC)c3)oc2C)CC1 (stereo not given) | 66.5 | nt | 2.3% | -6.7% | nt
NC(=O)CN(c1ccc([N+](=O)[O-])cc1)S(=O)(=O)c1ccccc1 | 17.9 | -7.3% | -3.3% | -1.0% | -0.1%
CN(Cc1ccco1)C(=O)Cn1c(=O)oc2cc(S(=O)(=O)NCc3ccccc3)ccc21 | 65.5 | -8.4% | 4.7% | -3.0% | -12.1%
COc1ccc2c(c1)C(=O)N1[C@H]3c4cc(Cl)ccc4OC[C@@H]3[C@H](c3ccccc3)[C@]1(C)C(=O)N2 | -60.4* | ? | nt | -3.4% | ?
COC(=O)[C@H](CCSC)NC(=O)NCCC1=CCCCC1 | 7.3 | nt | 3.9% | 0.4% | nt
O=C(NCC(=O)N1CCN(S(=O)(=O)c2ccc3c(c2)OCCO3)CC1)c1ccccc1Cl | -3.8 | -14.0% | nt | -5.4% | -9.7%
Cc1ccc(C)c(S(=O)(=O)N2[C@@H]3CC[C@@H](C3)[C@H]2c2nc3c(OCC4CCOCC4)cccc3[nH]2)c1 | 1.0 | nt | nt | nt | nt
O=C(CCN1C(=O)C2CC=CCC2C1=O)OCC(=O)c1ccc(F)cc1 (stereo not given) | -75.9* | nt | nt | -2.4% | nt
Cc1c(CNC2CCC(C)CC2)c(C(=O)O)c(C)n1Cc1ccccc1F (stereo not given) | -12.1 | 4.2% | nt | -2.8% | 12.9%
COCC(C)NCc1cccc(OC)c1OC (stereo not given) | 22.7 | -21.5% | -7.0% | -7.7% | -9.9%
O=S(=O)(c1ccc(Cl)cc1)N1CCN(Cc2ccc(O)c3ncccc23)CC1 | -97.9* | ? | -0.8% | 1.8% | ?
Cn1ccc2cc(OCc3ccccc3)ccc21 | 17.0 | -12.1% | nt | 0.1% | -5.3%
COc1ccc(OC)c2[nH]c(=O)c(CCNS(=O)(=O)c3ccc(Cl)cc3)cc12 | -9.3 | nt | 9.0% | -1.0% | -6.7%
COc1ccccc1NC(=S)N(Cc1ccco1)Cc1cc2cccc(C)c2[nH]c1=O | -21.1 | -22.5% | -0.1% | 1.3% | -17.7%
Cc1ccc(-c2nc(-c3ccccc3)no2)c(Cl)c1 | -79.4* | -10.8% | -28.9% | -17.9% | -21.7%
c1sc2[n+](c1C13CC4CC(CC(C4)C1)C3)CCS2 | -63.8* | -9.8% | 5.7% | -1.3% | -29.7%
Cc1cccc(N2CCN(C(=O)c3cccn3-c3nnc(N4CCCCC4)s3)CC2)c1C | 0.0 | -18.0% | nt | -6.2%[15.4 µM] | -8.5%
COc1ccc(CNC(=O)Cn2c(=O)c3cccn3c3ccccc32)cc1 | -19.7 | -29.3% | nt | 0.3% | ?
CN(CC(=O)NNC(=O)CNC(=O)c1cccs1)S(=O)(=O)c1ccc(Cl)cc1 | -7.6 | -15.1% | nt | 4.5% | -13.6%
